16 compounds from PubChem BioAssay can be followed below.

A short description of test [1]: yeast 75Q aggregation reduction – 75Q-TubU reporter (AID 1593). The settings on record: Yeast 75Q polyglutamine aggregation reporter.
Test [2] in a line: restoration of touch response, mutant HTT neurons – whole organism, C. elegans mechanosensory neurons, N-terminal huntingtin (AID 1599). The settings on record: C. elegans polyQ-huntingtin mechanosensory neurons, stronger effect = higher value.
A short description of test [3]: blockers of cytochrome c efflux from mitochondria – biochemical, purified mitochondria (AID 1603).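 Further: mouse liver mitochondria challenged with calcium chloride; signal normalized to the plate average as 100%.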 The settings on record: stronger effect = lower value.
A short description of test [4]: polyglutamine aggregate formation blockers (AID 1604). The following applies: polyglutamine-induced protein aggregation inhibition assay; stronger effect = higher value; tested at 2.5 µM.
The nature of test [5]: glutamate transport activators, MN-1 cells, MN-1 cell line (AID 1612).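 Further: tested at 1 µM final; 0% = mean of DMSO vehicle wells on each plate; positive means more glutamate uptake than control and negative means less.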 The settings on record: MN-1 motor neuron cells, stronger effect = higher value.
The nature of test [6]: GFP-Q80 aggregate reduction, neuronal-like cells, cell-based, NGF-treated PC12, GFPQ80 (AID 1614).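 Further: lower means fewer inclusions and 0 means no inclusions at all.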 The settings on record: PC12 NGF-treated GFP-polyQ80 inclusion reduction.
Test [7] in a line: 75Q-TubH aggregate inhibition, S. cerevisiae, yeast (AID 1616). The following applies: S. cerevisiae 75Q-TubH polyglutamine aggregation suppression; stronger effect = higher value.
Test [8] concerns Hepatitis C virus NS3 helicase. The test is described as follows: blockers of NS3h binding to ssDNA – biochemical, fluorescence polarization, LOPAC1280 library, primary screen (AID 687035; in the data active means inhibition above about 37%). The following applies: Purified HCV NS3 helicase, Cy5-dT15 ssDNA binding fluorescence polarization; stronger effect = higher value; concentration not given here.
A short description of test [9]: compounds altering Cy5-DNA-NS3h complex signal – biochemical, LOPAC1280, artefact control for HCV NS3 helicase inhibitor project (AID 687037; call rule not given here). The settings on record: Cy5-DNA-NS3h complex fluorescence interference counterscreen.
The nature of test [10]: viability loss in pontine glioma line – cell-based, SU-DIPG-XVII, MIPE5.0, CellTiter-Glo, qHTS, dose response (AID 1347060).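 On AC50: cells exposed to compound for 48 hours before viability readout.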 The following applies: CellTiter-Glo ATP luminescence.
Test [11] can be described thus: viability loss in pontine glioma line – cell-based, SU-DIPG-XIII, MIPE4.0, CellTiter-Glo, qHTS, dose response (AID 1347061; cut-off not given, nearly all actives have AC50 up to about 37 µM;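 further: cells exposed to compound for 48 hours before readout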). The following applies: CellTiter-Glo ATP luminescence.
Test [12] is described as follows: viability loss in pontine glioma line – cell-based, SU-DIPG-XIII, MIPE5.0, CellTiter-Glo, qHTS, dose response (AID 1347064; cut-off not given, nearly all actives have AC50 up to about 23 µM;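 on AC50: cells exposed to compound for 48 hours before the viability read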). The following applies: CellTiter-Glo ATP luminescence.
A short description of test [13]: viability loss in pontine glioma line – cell-based, SU-DIPG-XXV, MIPE5.0, CellTiter-Glo, qHTS, dose response (AID 1347065).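 Further: cells exposed to compound for 48 hours before ATP readout.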 The settings on record: CellTiter-Glo ATP luminescence.
The subject of test [14] is Aerobactin synthetase IucA (Klebsiella pneumoniae). The test is described as follows: inhibition of K. pneumoniae IucA enzyme – biochemical, Tocris library, absorbance (AID 1345561; call rule not given here;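 further: 100% = enzyme without compound and 0% = no enzyme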). The following applies: purified IucA enzyme assay, absorbance (OD) read-out; stronger effect = lower value;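 tested at 8 µM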.
The nature of test [15]: JHH-DIPG-1 glioma cell viability, MIPE5.0 library, CellTiter-Glo luminescence, qHTS (AID 1347067).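 Further: cells exposed to compound for 48 hours before readout.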 The following applies: JHH-DIPG-1 glioma viability, CellTiter-Glo ATP luminescence.
The nature of test [16]: growth inhibition of DIPG cells – cell-based, MIPE5.0 library, qHTS (AID 1347068; cut-off not given, nearly all actives have IC50 up to about 30 µM;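 on IC50: cells exposed to compound for 48 hours before viability readout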). The settings on record: SU-DIPG-XXV viability.

Where “and” joins values, the source holds several entries; their conditions need not be identical. Equal values may be shown once. Records with an inconclusive call do not appear. For part of these data: Measured potencies and affinities stand elsewhere. Calls of active or inactive are those of the source. Unless noted, cut-off not given; nearly all actives show AC50 up to about 26 µM.

With `CN(C)CCC(c1ccc(Cl)cc1)c1ccccn1` (stereo unspecified), in test [1], the score was 1.36. The same compound came in with a rescue above control in test [2] of 7.64. Moreover, the cytochrome c release ratio in test [3] was 0.61. Also, the inhibition of aggregation in [4] was -12.5%. Besides, the glutamate uptake change in test [5] is -7.91%. Also, in [6], the inclusion score stood at 2. This compound also gave an aggregation suppression score in [7] of 1.27. In addition, the inhibition in test [8] was -6% (inactive). The fluorescence ratio (interference) in test [9] was 0.9 (inactive).

The compound `CNCCC=C1c2ccccc2CCc2ccccc21` came in with a score in [1] of 1.22. Also, in test [3], the cytochrome c release ratio turned out to be 0.98. Besides, the inhibition of aggregation in test [4] is 72.7%. In addition, in test [5], the glutamate uptake change is 13.8%. Also, the aggregation suppression score in [7] came to 1.32. Moreover, in test [8], the inhibition is -5% (inactive). Further, the fluorescence ratio (interference) in test [9] was 1 (inactive).

In [1], `Cc1ccc(N(CC2=NCCN2)c2cccc(O)c2)cc1` registered a score of 1.23. The rescue above control in [2] was -6.1. Also, in test [3], the cytochrome c release ratio amounted to 0.77. Besides, the inhibition of aggregation in [4] amounted to 56.3%. Moreover, the glutamate uptake change in [5] is -12.3%. Also, the inclusion score in test [6] was found to be 2. The aggregation suppression score in [7] came out at 1.42. Also, the inhibition in [8] is -6% (inactive). Moreover, in test [9], the fluorescence ratio (interference) is 0.9 (inactive). The compound was classed as inactive in test [10], in [11], in test [12] and in test [13].

As for `CC[C@H](C)C(=O)O[C@H]1CCC=C2C=C[C@H](C)[C@H](CC[C@@H]3C[C@@H](O)CC(=O)O3)[C@H]21`, the inhibition in test [8] is -1% (inactive). The fluorescence ratio (interference) in test [9] was 0.9 (inactive). Besides, the remaining activity in [14] was 123% (inactive). Also, the AC50 is 6.61 µM (active) in test [10] and 23.5 µM (active) in test [15].

Turning to `C[C@H](CCC(=O)O)[C@H]1CC[C@H]2[C@@H]3[C@@H](O)C[C@@H]4C[C@H](O)CC[C@]4(C)[C@H]3CC[C@]12C`, the outcome in test [10], in test [13], in [15] and in test [16] was inactive.

On to `CCCC1O[C@@H]2C[C@H]3[C@@H]4CCC5=CC(=O)C=C[C@]5(C)[C@H]4[C@@H](O)C[C@]3(C)[C@]2(C(=O)CO)O1` (stereo partly specified), for which the inhibition in test [8] was -5% (inactive). Besides, the fluorescence ratio (interference) in [9] was 0.9 (inactive). Further, the remaining activity in test [14] is 98.4% (inactive) and 108% (inactive).

With `C[C@]12CC[C@@H]3c4ccc(O)cc4CC[C@H]3[C@@H]1CC[C@@H]2O`, in [8], the inhibition was -3% (inactive). Further, in [9], the fluorescence ratio (interference) was 1 (inactive). Also, the outcome in [12] and in test [13] was inactive.

For the compound `OC[C@H]1O[C@@H](Oc2cc(O)cc(/C=C/c3ccc(O)cc3)c2)[C@H](O)[C@@H](O)[C@@H]1O`, the result in test [13], in test [15] and in test [16] was inactive.

Compound `CC(CCc1ccccc1)NCC(O)c1ccc(O)c(C(N)=O)c1` (stereo unspecified) had a score in test [1] of 1.61. Moreover, the rescue above control in test [2] stood at 19.4. Moreover, the cytochrome c release ratio in [3] came to 0.72. Also, in test [4], the inhibition of aggregation is 83.1%. In test [5], the glutamate uptake change is -2.28%. This compound also displayed an inclusion score in test [6] of 2. For the same compound, the aggregation suppression score in test [7] turned out to be 1.14. Further, the inhibition in test [8] was -4% (inactive). The fluorescence ratio (interference) in test [9] is 1 (inactive).

For `Nc1ccn([C@@H]2O[C@H](CO)[C@@H](O)C2O)c(=O)n1` (stereo partly specified), the AC50 in test [10] is 0.263 µM (active). Also, the call in [11], in test [12], in test [13], in test [15] and in test [16] was inactive.

`CC(=O)O[C@]1(C(C)=O)CC[C@H]2[C@@H]3C[C@H](C)C4=CC(=O)CC[C@]4(C)[C@H]3CC[C@@]21C`: the compound was called inactive in test [15] and in test [16].

As to `CN=C(N)NCCC[C@H](N)C(=O)O`, the inhibition in test [8] is 0% (inactive). Moreover, the fluorescence ratio (interference) in [9] was 1 (inactive).

For `CC(C)[N+]1(C)C2CCC1CC(OC(=O)C(CO)c1ccccc1)C2` (stereo unspecified), the remaining activity in [14] is 98.6% (inactive).

Consider `Cn1cc[nH]c1=S`, for which the score in [1] came to 1.43. In addition, the rescue above control in test [2] was -4.12. For the same compound, in test [3], the cytochrome c release ratio worked out at 1.1. The inhibition of aggregation in test [4] was 48%. For the same compound, the glutamate uptake change in [5] was -2.61%. Further, the inclusion score in test [6] was found to be 2. Also, the aggregation suppression score in test [7] was found to be 1.46.

`CC(=O)N=c1sc(S(N)(=O)=O)nn1C` gave a score in test [1] of 0.84. Besides, in test [2], the rescue above control is -0.14. The cytochrome c release ratio in test [3] worked out at 0.55. Further, the inhibition of aggregation in test [4] is 49.4%. Also, the glutamate uptake change in test [5] was -1.05%. The compound further yielded an inclusion score in test [6] of 2. The same compound yielded an aggregation suppression score in test [7] of 1.33.

For the compound `CC/C(=C(\c1ccccc1)c1ccc(OCCN(C)C)cc1)c1ccccc1`, the score in test [1] is -1.76. Also, the rescue above control in test [2] was found to be 2.54. In [3], the cytochrome c release ratio was determined as 2.67. In addition, the inhibition of aggregation in test [4] was determined as 58.9%. In addition, the glutamate uptake change in test [5] is -4.23%. Moreover, the aggregation suppression score in [7] is -0.635. For the same compound, the inhibition in [8] was -5% (inactive) and -2% (inactive). Besides, the fluorescence ratio (interference) in test [9] is 1 (inactive) and 0.9 (inactive). Further, in test [14], the remaining activity was 79.2% (inactive). The AC50 in test [10] is 17.1 µM (active); in [12] it was 13.5 µM (active); in test [13], 19.1 µM (active); in test [15], 21.5 µM (active). The IC50 in test [16] is 17.1 µM (active).
